The values that follow come from PubChem BioAssay.

A word on the inhibition: it is the change of the read-out against control, counted positive when it falls.

Calls of active or inactive are those of the source.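 How the source made its calls, unless noted: active means visual image review flags a hit and inhibition of aggregation exceeds 20%; inconclusive means visual hit but inhibition at or below 20%; inactive means no hit on visual image review.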

Assay [1] in a line: inhibitors of TNFa-induced NFkB p65 translocation, primary screen, imaging, HUVEC, MLSMR starter and 10KST1 sets (AID 438;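 active means inhibition above 20% together with a positive visual image hit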;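 further: compound added about 3h40 before a 20 min TNFalpha stimulation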;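 on inhibition: signal is the nuclear over cytoplasmic p65 intensity ratio per well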). The settings on record: HUVEC TNFa-induced p65 nuclear translocation; cell count: measured here: nuclei count (cytotoxicity indicator), at 2.08 µM; inhibition: at 2 µM, stronger effect = higher value, 0% TNFa-plus-vehicle, 100% no-TNFa wells.
The nature of assay [2]: reduction of polyQ htt aggregates in cells – imaging, exon1htt(103Q)mCFP cells, high-content imaging, primary screen (AID 483).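 Further: compound exposure lasted 3 days before fixation.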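 On nuclei count: percent of the per-plate median nuclei count of sample wells.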 Particulars: exon1htt(103Q)mCFP cell line, aggregate imaging, at 2 µM; inhibition of aggregation: stronger effect = higher value; nuclei count: measured here: cell count, toxicity.
Assay [3] can be described thus: endothelial E-selectin expression blockers – imaging, HUVEC, immunofluorescence, MLSMR starter and 10KST1 sets, primary screen (AID 487;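 active means visually confirmed hit in the image check and inhibition above 20%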;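 on inhibition: signal is fraction of cell area covered by stained E-selectin grains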;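 on nuclei count: 100% = median nuclei count of all wells on the same plate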). Particulars: HUVEC TNFalpha-induced E-selectin immunofluorescence imaging, at 2 µM; inhibition: stronger effect = higher value; nuclei count: measured here: cell number, toxicity.
Assay [4] concerns the target Voltage-gated potassium channel subunit beta-2 (Rattus norvegicus) (UniProt P62483). The experiment in a line: inhibitors of rat Kvbeta2 reductase activity – biochemical, NADPH fluorescence, primary screen (AID 622;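 active means fluorescence slope higher than the sample average by over 3 SD, cut at about -0.22 in these data, passing the limit was not always enough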;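 further: slope of raw intensity against log time taken from 70 to 1610 s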). The settings on record: recombinant KvBeta, 4-cyanobenzaldehyde reduction, at 10 µM, stronger effect = higher value.
Assay [5] has the same target. The experiment in a line: enhancers of rat Kvbeta2 NADPH turnover – biochemical, NADPH fluorescence, primary screen (AID 623;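 active means NADPH fluorescence slope more negative than the mean of all samples by about 3 SD, 99.7% confidence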;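 further: fluorescence intensity change per second fitted from 20 to 320 s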). Particulars: Recombinant KvBeta, NADPH fluorescence decrease slope, 10 min; at 10 µM; stronger effect = lower value.
For assay [6], the target named is Alpha-2C adrenergic receptor (Homo sapiens) (UniProt P18825). The experiment in a line: compounds altering alpha2C-coupled GIRK flux – cell-based, HEK293 alpha2C/GIRK1/2, thallium flux, primary screen (AID 624;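 active means fluorescence slope after compound addition differing from the mean of all screened samples at 99.7% confidence, in either direction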;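 further: slope of fluorescence ratio to pre-addition baseline per second over 15 to 24 s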). Particulars: thallium flux BTC fluorescence, at 10 µM, actives lie on both sides.
Alpha-2C adrenergic receptor (Homo sapiens), sequence (P18825 whole entry, looked up): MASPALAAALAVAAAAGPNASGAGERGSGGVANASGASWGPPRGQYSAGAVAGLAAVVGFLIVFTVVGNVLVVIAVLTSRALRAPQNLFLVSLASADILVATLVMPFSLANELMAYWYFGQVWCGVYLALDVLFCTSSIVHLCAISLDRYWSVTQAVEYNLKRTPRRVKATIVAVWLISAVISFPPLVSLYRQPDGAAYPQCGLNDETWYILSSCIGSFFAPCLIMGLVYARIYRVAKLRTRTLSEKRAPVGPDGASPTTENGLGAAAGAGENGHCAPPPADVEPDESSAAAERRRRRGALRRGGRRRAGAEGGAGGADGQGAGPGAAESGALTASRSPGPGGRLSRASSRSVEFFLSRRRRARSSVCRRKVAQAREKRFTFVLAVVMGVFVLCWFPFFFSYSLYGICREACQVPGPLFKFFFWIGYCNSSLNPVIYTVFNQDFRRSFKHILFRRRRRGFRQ
Assay [7] can be described thus: blockers of RIG-like receptor reporter activation – cell-based, Sendai virus stimulus, luciferase, 10K MLSCN set, TLR/RLR signaling modifier project, primary screen (AID 602276;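 active means inhibition at or above 50% at 10 µM; inactive means inhibition below 50%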;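 further: firefly luciferase from ISG56 promoter only with Renilla not read in this screen; 0% = Sendai virus plus DMSO and 100% = medium plus DMSO without virus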). The settings on record: HEK293 RL24 IRF3 luciferase reporter, at 10 µM, stronger effect = higher value.
Assay [8] in a line: TLR3 IRF3 reporter activation blockers – cell-based, poly I:C stimulus, luciferase, 10K MLSCN set, primary screen (AID 602277;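 active means inhibition of the reporter signal at or above 50%; inactive means inhibition below 50%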). Particulars: HEK293-TLR3 RL24 IRF3 luciferase reporter, at 10 µM, stronger effect = higher value. In general terms: A reporter such as luciferase makes a cellular process visible.

Voltage-gated potassium channel subunit beta-2 (Rattus norvegicus), sequence (P62483 whole entry, looked up): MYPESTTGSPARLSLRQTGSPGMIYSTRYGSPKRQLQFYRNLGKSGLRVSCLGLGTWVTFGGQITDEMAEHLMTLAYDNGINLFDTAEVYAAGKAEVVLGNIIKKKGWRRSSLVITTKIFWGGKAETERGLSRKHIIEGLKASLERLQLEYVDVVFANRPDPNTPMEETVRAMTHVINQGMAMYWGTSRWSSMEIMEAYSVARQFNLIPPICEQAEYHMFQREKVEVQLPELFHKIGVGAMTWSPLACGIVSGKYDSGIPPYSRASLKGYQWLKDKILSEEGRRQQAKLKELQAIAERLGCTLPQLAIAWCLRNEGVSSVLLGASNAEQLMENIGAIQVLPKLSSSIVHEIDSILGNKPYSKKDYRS

Turning to `COC(=O)CCCCC(=O)C1C(=O)CC(C)(C)C(C(=O)OC)C1=O` (centres undefined), the cell count in assay [1] was determined as 431. The inhibition in assay [1] was -0.3% (inactive); in assay [3] it was -1.3% (inactive); in assay [7] it was -9.68% (inactive); in assay [8], 3.35% (inactive). Besides, the inhibition of aggregation in assay [2] was -13.3% (inactive). Moreover, the nuclei count in assay [2] was 96.5%; in assay [3], 121%. Also, the fluorescence slope in assay [4] was -0.49 (inactive). Moreover, the NADPH fluorescence slope in assay [5] is 4.5e-05 (inactive). Also, the slope in assay [6] was 0.00358 (inactive).

Regarding `CC(C)(C)c1cc(NC(=O)c2cc(F)c(F)c(F)c2F)no1`, in assay [1], the cell count worked out at 405. Further, the inhibition in assay [1] was -2.1% (inactive); in assay [3] it was -96.2% (inactive); in assay [7] it was -23.2% (inactive); in assay [8], -90.4% (inactive). The inhibition of aggregation in assay [2] was -14.9% (inactive). The results for the nuclei count in assay [2] and in assay [3] were 104% and 112%, respectively. Further, the fluorescence slope in assay [4] is -0.435 (inactive). Also, the NADPH fluorescence slope in assay [5] is -6.8e-06 (inactive). For the same compound, the slope in assay [6] was 0.00297 (inactive).

Take `Cc1cc(C)n2nc(SCC(=O)N(C)c3ccccc3)nc2n1`: the cell count in assay [1] amounted to 370. The inhibition in assay [1] was -5.3% (inactive); in assay [3], -24.2% (inactive); in assay [7] it was 5.25% (inactive); in assay [8], 24.1% (inactive). In addition, in assay [2], the inhibition of aggregation is -25.2% (inactive). Further, the nuclei count was 115% in assay [2] and 103% in assay [3]. Also, in assay [4], the fluorescence slope is -0.462 (inactive). Also, the NADPH fluorescence slope in assay [5] is -4.2e-05 (inactive). The slope in assay [6] was 0.0068 (inactive).

As to `CN(C(=O)C1CCOC1)c1nnc(-c2cccnc2)s1` (centres undefined), the cell count in assay [1] was 745. The inhibition in assay [1] is -12.4% (inactive); in assay [3], -41.7% (inactive); in assay [7], -22% (inactive); in assay [8], -24.2% (inactive). In addition, in assay [2], the inhibition of aggregation was 15.3% (inactive). The nuclei count in assay [2] came out at 67.6%; in assay [3], 116%. Further, in assay [4], the fluorescence slope was -0.502 (inactive). In addition, in assay [5], the NADPH fluorescence slope is -1.1e-05 (inactive). In assay [6], the slope is 0.0059 (inactive).

In the case of `Cc1cc2ccccc2n1CCNC(=O)c1ccc(S(=O)(=O)N2CCOCC2)cc1`, the cell count in assay [1] turned out to be 194. Also, the inhibition is 0.8% (inactive) in assay [1], -41.3% (inactive) in assay [3], 13.5% (inactive) in assay [7] and 30% (inactive) in assay [8]. Also, the inhibition of aggregation in assay [2] is 14.3% (inactive). Besides, the nuclei count is 93.1% in assay [2] and 101% in assay [3]. The fluorescence slope in assay [4] was -0.603 (inactive). For the same compound, the NADPH fluorescence slope in assay [5] is -1.9e-05 (inactive). Also, the slope in assay [6] is 0.00522 (inactive).

In the case of `COc1ccc(-n2c(=O)cc(N3CCN(Cc4ccccc4)CC3)[nH]c2=O)cc1`, the cell count in assay [1] amounted to 672. For the same compound, the inhibition is -2.4% (inactive) in assay [1], 26.6% (inactive) in assay [3], 12.1% (inactive) in assay [7] and 18.9% (inactive) in assay [8]. In assay [2], the inhibition of aggregation is -0.4% (inactive). For the same compound, the nuclei count in assay [2] came out at 119%; in assay [3], 108%. Moreover, the fluorescence slope in assay [4] is -0.621 (inactive). Besides, the NADPH fluorescence slope in assay [5] is 1.9e-05 (inactive). Further, in assay [6], the slope was 0.00623 (inactive).

Turning to `COc1cccc(C(=O)Nc2ccc(NC(C)=O)cn2)c1`, the cell count in assay [1] is 759. Also, the inhibition is -4.3% (inactive) in assay [1], -84.7% (inactive) in assay [3], -36.2% (inactive) in assay [7] and -56% (inactive) in assay [8]. In addition, the inhibition of aggregation in assay [2] is -0.2% (inactive). Moreover, the nuclei count in assay [2] was found to be 96.3%; in assay [3], 123%. In addition, the fluorescence slope in assay [4] was -0.469 (inactive). For the same compound, the NADPH fluorescence slope in assay [5] is -5.3e-05 (inactive). For the same compound, in assay [6], the slope was 0.00617 (inactive).

For `CC1CCCC(N2CCN(C(=O)c3ccc(F)cc3)CC2)C1` (centres undefined), the cell count in assay [1] came out at 625. In addition, the inhibition in assay [1] was -1.3% (inactive); in assay [3], -53.4% (inactive); in assay [7], 2.84% (inactive); in assay [8], 43.9% (inactive). For the same compound, in assay [2], the inhibition of aggregation is -15.5% (inactive). The nuclei count in assay [2] was 106%; in assay [3], 114%. In assay [4], the fluorescence slope is -0.581 (inactive). The NADPH fluorescence slope in assay [5] is -4.9e-05 (inactive). Further, the slope in assay [6] is 0.00721 (inactive).

As to `CCOC(=O)N1CCN(C(=O)c2ccc(CS(=O)(=O)c3ccc(OC)cc3)o2)CC1`, in assay [1], the cell count was found to be 516. Moreover, the inhibition in assay [1] is 2% (inactive); in assay [3] it was 8.5% (inactive); in assay [7], 14.8% (inactive); in assay [8], 23.8% (inactive). The inhibition of aggregation in assay [2] was -23.5% (inactive). Moreover, the nuclei count in assay [2] turned out to be 90.7%; in assay [3], 133%. Further, the fluorescence slope in assay [4] is -0.39 (inactive). Further, in assay [5], the NADPH fluorescence slope was 2.2e-05 (inactive). Also, the slope in assay [6] is 0.0059 (inactive).

For `O=C(CN(Cc1ccco1)C(=O)c1cc(=O)[nH]c2ccccc12)Nc1ccccc1Br`, the cell count in assay [1] worked out at 498. For the same compound, the inhibition in assay [1] was -22.4% (inactive); in assay [3], 10.6% (inactive); in assay [7], 16% (inactive); in assay [8], 16.8% (inactive). For the same compound, the inhibition of aggregation in assay [2] was 11.6% (inactive). Also, the nuclei count in assay [2] amounted to 103%; in assay [3], 105%. The fluorescence slope in assay [4] is -0.58 (inactive). In assay [5], the NADPH fluorescence slope is -4.1e-05 (inactive). For the same compound, the slope in assay [6] was 0.00457 (inactive).

For `Cc1ccc(-c2nc3cc(N)ccc3o2)cc1`, in assay [1], the cell count was 463. The inhibition is 1.1% (inactive) in assay [1], -58.1% (inactive) in assay [3], 2.48% (inactive) in assay [7] and -58.1% (inactive) in assay [8]. Also, the inhibition of aggregation in assay [2] is 11.7% (inactive). Moreover, the nuclei count in assay [2] was found to be 101%; in assay [3], 115%. Moreover, in assay [4], the fluorescence slope is -0.0326 (active). In addition, the NADPH fluorescence slope in assay [5] was -3.4e-05 (inactive). In addition, in assay [6], the slope was 0.00542 (inactive).

On to `C=CCn1c(=O)c2ccccc2n2c(SC(C)C(=O)Nc3nc(-c4ccccc4)cs3)nnc12` (centres undefined), for which the cell count in assay [1] was 462. In addition, the inhibition in assay [1] is 4% (inactive); in assay [3], -26% (inactive); in assay [7], 10.9% (inactive); in assay [8], 34.2% (inactive). For the same compound, the inhibition of aggregation in assay [2] is 21.8% (inactive). Also, the nuclei count in assay [2] came to 90.4%; in assay [3], 107%. For the same compound, the fluorescence slope in assay [4] is -0.483 (inactive). Further, the NADPH fluorescence slope in assay [5] is -2.2e-05 (inactive). In assay [6], the slope was 0.00616 (inactive).

`S=C(c1ccc(N2CCOCC2)cc1)N1CCCCC1`: the cell count in assay [1] was determined as 375. Moreover, the inhibition is -1.3% (inactive) in assay [1], -68.1% (inactive) in assay [3], -29.8% (inactive) in assay [7] and -15.7% (inactive) in assay [8]. Besides, the inhibition of aggregation in assay [2] was 4.1% (inactive). Besides, the nuclei count in assay [2] and in assay [3] was 111% each time. For the same compound, the fluorescence slope in assay [4] is -0.535 (inactive). Further, the NADPH fluorescence slope in assay [5] is -2e-05 (inactive). Further, the slope in assay [6] is 0.00689 (inactive).

Turning to `Cc1noc(C)c1C(=O)N1CCN(C(=O)c2sc3cc(Cl)ccc3c2Cl)CC1`, in assay [1], the cell count is 600. For the same compound, the inhibition was -5.4% (inactive) in assay [1], -78.2% (inactive) in assay [3], 8.91% (inactive) in assay [7] and 9.68% (inactive) in assay [8]. The inhibition of aggregation in assay [2] is 0.7% (inactive). Moreover, the results for the nuclei count in assay [2] and in assay [3] were 111% and 100%, respectively. For the same compound, in assay [4], the fluorescence slope is -0.328 (inactive). For the same compound, the NADPH fluorescence slope in assay [5] was -6.4e-05 (inactive). Besides, the slope in assay [6] was 0.00474 (inactive).
